Test results as given in article PMC5540273 (PLoS ONE, 2017).

Tests used:
Conditions in all cases: concentration: 1 μM, replicates: in singlicate; n = 1
PIK3C2G = system: PIK3C2G
PIK3CA = system: PIK3CA
PIK3CB = system: PIK3CB
PIK3CD = system: PIK3CD
PIK3CG = system: PIK3CG
PIK4CB = system: T1, PIK4CB
T1 construct: gene PI4KB

PIKFYVE = system: PIKFYVE
PIM1 = system: PIM1
PIM2 = system: PIM2
PIM3 = system: PIM3
PIP5K1A = system: PIP5K1A
PIP5K1C = system: PIP5K1C
PIP5K2B = system: PIP5K2B
PIP5K2C = system: T2, PIP5K2C
T2 construct: gene PIP4K2C

PKAC-alpha = system: T3, PKAC-alpha
T3 construct: gene PRKACA

PKAC-beta = system: T4, PKAC-beta
T4 construct: gene PRKACB

PKMYT1 = system: PKMYT1
PKN1 = system: PKN1
PKN2 = system: PKN2
PLK1 = system: PLK1
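Note: KINOMEscan kinase panel screen.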

| Compound | %Inh (PIK3C2G) | %Inh (PIK3CA) | %Inh (PIK3CB) | %Inh (PIK3CD) | %Inh (PIK3CG) | %Inh (PIK4CB) | %Inh (PIKFYVE) | %Inh (PIM1) | %Inh (PIM2) | %Inh (PIM3) | %Inh (PIP5K1A) | %Inh (PIP5K1C) | %Inh (PIP5K2B) | %Inh (PIP5K2C) | %Inh (PKAC-alpha) | %Inh (PKAC-beta) | %Inh (PKMYT1) | %Inh (PKN1) | %Inh (PKN2) | %Inh (PLK1) |
| --- | --- | --- | --- | --- | --- | --- | --- | --- | --- | --- | --- | --- | --- | --- | --- | --- | --- | --- | --- | --- |
| CC(C)(C)c1ccc2nccc(Nc3cccc(O)c3)c2c1 [GW856795] | 25% | 0% | 0% | 3% | 33% | 0% | 42% | 7% | 0% | 0% | 29% | 40% | 8% | 7% | 90.5% | 0% | 0% | 0% | 0% | 0% |
| COc1cc(Nc2nccc(-c3c(-c4cccc(NC(=O)c5c(F)cccc5F)c4)nn4ccccc34)n2)cc(OC)c1OC [GSK323521] | 9% | 4% | 16% | 0% | 9% | 11% | 0% | 17% | 0% | 5% | 0% | 45% | 23% | 27% | 0% | 6% | 4% | 12% | 6% | 2% |
| Cl.Cl.NCC(C(=O)Nc1cc(Br)c(-c2ccnc3[nH]ccc23)s1)c1ccccc1 (centres unmarked) [GSK1269851] | 0% | 0% | 0% | 0% | 0% | 9% | 0% | 19% | 0% | 0% | 55% | 38% | 74% | 1% | 97.2% | 93.6% | 0% | 100% | 15% | 0% |
| CSc1cccc2c(-c3ccncn3)c(-c3ccc(F)cc3)nn12 [GW514786] | 0% | 0% | 0% | 0% | 0% | 0% | 19% | 0% | 0% | 15% | 0% | 47% | 8% | 8% | 14% | 36% | 6% | 0% | 0% | 7% |
| CN1CCN(Cc2cccc(-c3ccc4c(Nc5ccc(Oc6ccccc6)cc5)ccnc4c3)c2)CC1 [GW578342] | 0% | 0% | 0% | 30% | 1% | 0% | 16% | 0% | 0% | 0% | 26% | 59% | 12% | 9% | 0% | 0% | 0% | 0% | 27% | 0% |
| COc1ccc(Nc2nccc(N3CCC(NC(=O)Nc4cccc(OC)c4)C3)n2)cc1 (centres unmarked) [GSK1379742] | 0% | 0% | 0% | 0% | 0% | 1% | 0% | 0% | 0% | 3% | 0% | 44% | 14% | 16% | 1% | 0% | 0% | 0% | 0% | 5% |
| Nc1ncnc2c1nc(-c1ccccc1)n2-c1ccccc1 [SKF-97293] | 6% | 16% | 27% | 17% | 13% | 29% | 20% | 39% | 0% | 24% | 13% | 0% | 19% | 0% | 7% | 17% | 18% | 20% | 4% | 68% |
| Cn1cc(-c2[nH]c3cc(NC(=O)[C@H](N)C4CCCCC4)cc4c3c2C=NNC4=O)cn1 | 0% | 0% | 9% | 6% | 0% | 0% | 1% | 39% | 0% | 46% | 33% | 52% | 82% | 41% | 70% | 63% | 2% | 88% | 90.5% | 0% |
| c1ccc(-c2cnc3nccnn23)cc1 [AH20685] | 0% | 0% | 0% | 0% | 0% | 0% | 0% | 0% | 0% | 9% | 0% | 24% | 13% | 0% | 0% | 0% | 0% | 7% | 0% | 0% |
| O=C(Nc1n[nH]c2nc(-c3ccc(O)cc3)ccc12)C1CC1 [SB-710363] | 0% | 0% | 0% | 0% | 2% | 20% | 0% | 45% | 89% | 81% | 21% | 83% | 56% | 0% | 0% | 18% | 0% | 19% | 23% | 0% |
| O=C(Nc1ccccc1F)NC1CCN(c2ccnc(Nc3ccc(F)cc3)n2)CC1 [GSK1379800] | 0% | 1% | 0% | 0% | 3% | 0% | 0% | 0% | 0% | 0% | 1% | 47% | 12% | 23% | 0% | 0% | 7% | 0% | 0% | 0% |
| O=C(Nc1cccc(Oc2ccc3nc(NC(=O)C4CC4)cn3n2)c1)c1ccccc1C(F)(F)F | 0% | 0% | 0% | 0% | 0% | 0% | 0% | 0% | 0% | 0% | 39% | 33% | 0% | 34% | 0% | 34% | 0% | 0% | 0% | 0% |
| c1ccc(Oc2ccc(Nc3ccnc4cc(-c5ccc(CNCCN6CCOCC6)o5)ccc34)cc2)nc1 [GW567145] | 0% | 0% | 0% | 0% | 0% | 0% | 50% | 0% | 0% | 0% | 62% | 71% | 21% | 57% | 0% | 0% | 0% | 0% | 0% | 0% |
| O=c1[nH]cc(-c2ccc(N3CCOCC3)cc2)c2sc(-c3cn[nH]c3)cc12 [GSK2276055] | 0% | 21% | 11% | 3% | 21% | 8% | 31% | 77% | 51% | 67% | 0% | 24% | 1% | 0% | 0% | 0% | 0% | 15% | 0% | 7% |
| C[C@@H]1CC[C@@H](C(=O)Nc2ccccc2)CN1c1cc(-c2ccc3c(N)n[nH]c3c2)nc(N)n1 [GSK2286062] | 0% | 0% | 0% | 0% | 2% | 0% | 0% | 31% | 0% | 4% | 0% | 18% | 3% | 4% | 0% | 0% | 16% | 0% | 0% | 0% |
| Cc1ccc(S(=O)(=O)Nc2ccc(Nc3nccc(Nc4cccc5[nH]ncc45)n3)cc2)cc1 [GSK581271] | 0% | 0% | 0% | 0% | 5% | 77% | 0% | 11% | 0% | 0% | 0% | 31% | 13% | 57% | 0% | 0% | 15% | 22% | 0% | 0% |
| CNC(=O)c1ccccc1Nc1nc(Nc2ccc(N3CCOCC3)cc2)ncc1Cl.Cl [GSK1576028] | 0% | 15% | 50% | 29% | 31% | 56% | 53% | 45% | 0% | 55% | 45% | 0% | 85% | 57% | 96.5% | 93.6% | 32% | 55% | 52% | 96.3% |
| COC(=O)Nc1nc2cc(Oc3ccc(NC(=O)Nc4cc(C(F)(F)F)ccc4F)cn3)ccc2[nH]1.Cl.Cl [GW681170] | 0% | 0% | 5% | 0% | 0% | 0% | 0% | 9% | 0% | 0% | 9% | 61% | 12% | 19% | 0% | 0% | 5% | 15% | 15% | 0% |
| O=C(Nc1cccc(-c2nn3ccccc3c2-c2ccnc(Nc3cccc(F)c3)n2)c1)c1c(F)ccc(F)c1Cl [GSK357952] | 21% | 0% | 0% | 0% | 0% | 24% | 0% | 10% | 0% | 0% | 0% | 7% | 8% | 0% | 13% | 18% | 5% | 17% | 0% | 0% |
